Growth data for 39 molecules are collected here from PubChem BioAssay (NCI).

Compounds without any hit were thinned out: in the full panel of roughly 83,000, 20% have a hit.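 Results are percent growth after 48 hours of single-concentration exposure. 100 means growth as in untreated cells, lower positive values show inhibition; negative values down to -100 show cell death.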 A number with no mark means an inactive call. Calls of active or inactive are those of the source. The calls were made as follows: active = growth percent below 10; inactive = the rest.

This assay relates to HL-60(TB) leukemia. In words: NCI-60 one-dose screen, 48 h (100 = growth as untreated, 0 = no growth, -100 = all killed). As to conditions: 10 µM unless noted.
In the case of `CSc1ccccc1NC(=O)c1ccc2nn(/C(C#N)=C/c3ccccn3)nc2c1`, the growth is -12.8% (active).
The result for `C#C[C@]1(O)CC[C@H]2[C@@H]3CC=C4c5sc(Nc6cc(C)cc(C)n6)nc5CC[C@]4(C)[C@H]3CC[C@@]21C` reads -16.4% (active); that for `CNS(=O)(=O)N1CCc2c(Br)c3c(c(OC)c2C1CCc1ccccc1)OCO3` (centres undefined), -36.1% (active); that for `COC(=O)c1c(C(=O)OC)c2ccc3c4ccccc4ccc3n2c1C(=O)C(C)Br` (centres undefined), 39%.
The figure for `CCCCn1c(O)c(N=Nc2nc(-c3cc4ccccc4oc3=O)cs2)c2cc(Br)ccc21` is 101%; for `N=C1N=C(SCc2nc3ccccc3[nH]2)NC(=O)/C1=C/c1ccc(Cl)cc1` it is 102%.
The figure for `COc1cc2oc(-c3cccc(NC(=O)[C@H](CC(N)=O)NC(=O)OC(C)(C)C)c3)cc(=O)c2c(OC)c1OC` is 67.2%; for `C/C(=N\N=C1/C(=O)Nc2ccccc21)c1ccc2c(c1)Nc1ccccc1S2` it is 63.6%.
Turning to `O=c1c2ccccc2nc(COc2ccccc2)n1/N=C/c1ccc(F)cc1`, the growth was 94.8%.
Regarding `O=C1NC(=NC23CC4CC(CC(C4)C2)C3)N/C1=C\c1ccc2ncccc2c1`, the growth was -11.2% (active).
The result for `CCN1C(=O)N(CC)C2NNC(Sc3c(C(=O)O)c4ccccc4n(CCC(C)C)c3=O)=NC21` (centres undefined) reads -48.1% (active); that for `C(=C\c1cc(/C=C/c2ccccc2)c2ccccc2n1)/c1ccccc1`, 2.48% (active); that for `COc1ccc(/C=C/c2nc3ccccc3c(=O)n2CC(=O)Nc2ccccc2)cc1`, 94.1%.
The figure for `CC(=O)Nc1cccc(Nc2nc(N[C@H]3CCCc4ccccc43)c3ccccc3n2)c1` is 90.6%.
The figure for `N#Cc1c(-c2ccc(Cl)cc2)nc2n[nH]c(-c3ccc(Cl)cc3)c2c1-c1ccc(C(F)(F)F)cc1` is 1.12% (active).
Take `CC1(C)[C@@H](NCO)CC[C@]2(C)[C@H]3C(=O)C=C4[C@@H]5C[C@](C)(CO)CC[C@]5(C)CC[C@@]4(C)[C@]3(C)CC[C@@H]12`: the growth is 58.2%.
The figure for `C=C[C@@]12CN3CC[C@]1(O)[C@@](C(=O)OC)(CO2)c1[nH]c2ccccc2c1C3` is 20.5%; for `O=C(Cn1nc(-c2ccccc2)ccc1=O)NNC(=S)NC1CCCCC1` it is 94.8%; for `O=C(Nc1ccc(OCc2ccc(F)cc2)cc1)Nc1ccc(Cl)c(C(F)(F)F)c1` it is -3.24% (active).
Turning to `CC1(c2ccccc2)NC(=O)N(CC(=O)Nc2ccc(C(=O)/C=C/c3ccccc3)cc2)C1=O` (centres undefined), the growth is 10.1%.
For `Nc1nnc(-c2cncc(Br)c2)c(-c2c[nH]c3ccc(Cl)cc23)n1`, the growth is 64.3%.
The result for `CC1=NN(C2=NC(=O)C(CC(=O)Nc3ccccc3C(F)(F)F)S2)C(c2ccc(N(C)C)cc2)C1` (centres undefined) reads 10.7%.
The figure for `COc1ccc(/C=C/c2nc3ccccc3n3c(-c4ccc(Cl)cc4)nnc23)cc1` is 71.8%.
The result for `N#Cc1c(Cl)nc(SCc2ccc(F)cc2)nc1-c1ccc(F)cc1` reads 50.2%; that for `CC(C)CN1C(=O)/C(=C\C(=O)c2cc3ccccc3oc2=O)c2ccccc21`, 96.1%.
With `COc1ccc(N=Nc2c(N)nn3c(-c4ccc([N+](=O)[O-])cc4)ccnc23)cc1`, the growth is 85.7%.
For `COc1cc2oc(-c3cccc(C(=O)Nc4ccc(Cl)cc4)c3)cc(=O)c2c(OCCN)c1OC`, the growth is -56.5% (active).
The figure for `Cc1nc(Nc2ccccn2)sc1C1=NNC(c2ccccc2F)C1` (centres undefined) is 4.96% (active).
The figure for `COc1c(F)ccc(C(=O)Nc2ccc3nc(NC(=O)C4CCCN(S(=O)(=O)c5ccc(Br)c(F)c5)C4)sc3c2)c1F` (centres undefined) is 88.8%; for `O=C(Nc1cccc(C(F)(F)F)c1)c1cncc(C#Cc2cnc3cccnn23)c1` it is 29.9%; for `O=c1oc2ccccc2cc1-c1csc(N2N=C(c3ccccc3)CC2c2ccc(N3CCOCC3)cc2)n1` (centres undefined) it is 96.5%.
The figure for `COc1cc2c3c(n(CCCNC(C)C)c(=O)c2cc1OC)-c1nc2c(cc1C3=O)OCO2` is 71.6%.
Consider `Cc1ccc(C(=O)C[n+]2cccc3c4ccccc4ccc32)cc1`, for which the growth was 1.77% (active).
The result for `CCCCNc1ccc2c3c(cccc13)C(=O)N(NCC(O)COc1ccc3c(C)cc(=O)oc3c1)C2=O` (centres undefined) reads 100%.
As to `COC(=O)c1c(C(=O)OC)c2c3ccccc3c3ccccc3n2c1C(=O)C(C)(C)C`, the growth was 72.5%.
The figure for `N#Cc1c(-c2ccc(F)cc2)nc(SCc2ccc([N+](=O)[O-])cc2)nc1N1CCOCC1` is 82.7%; for `Nc1nc(-c2ccccc2)c(N=Nc2ccc(Cl)cc2Cl)s1` it is -31.7% (active).
The result for `CN1C(=O)N(C)C2SC(N/N=C/c3ccc(F)cc3)=NC21` (centres undefined) reads -4.65% (active).
The figure for `COc1cc2oc(-c3cccc(C(=O)Nc4ccc(Cl)cc4)c3)cc(=O)c2c(OCCNC(=O)CNC(=O)OC(C)(C)C)c1OC` is 55.5%.
